Assay results taken from article PMC4336329 (PLoS ONE, 2015).
The whole screen tested about 310,000 compounds, of which about 2,200 (0.71%) showed an effect of 50% or more. Effects have a minus sign here. The list comes from a sample in which strong results are over-represented; it also holds similar structures and randomly drawn compounds.

Target: human ether-à-go-go-related gene (hERG) potassium channel (human, UniProt Q12809)
Experiment: primary screen, population patch clamp on CHO cells stably expressing hERG; higher = less effect of the substance

Sequence of human ether-à-go-go-related gene (hERG) potassium channel (Q12809 whole entry, looked up): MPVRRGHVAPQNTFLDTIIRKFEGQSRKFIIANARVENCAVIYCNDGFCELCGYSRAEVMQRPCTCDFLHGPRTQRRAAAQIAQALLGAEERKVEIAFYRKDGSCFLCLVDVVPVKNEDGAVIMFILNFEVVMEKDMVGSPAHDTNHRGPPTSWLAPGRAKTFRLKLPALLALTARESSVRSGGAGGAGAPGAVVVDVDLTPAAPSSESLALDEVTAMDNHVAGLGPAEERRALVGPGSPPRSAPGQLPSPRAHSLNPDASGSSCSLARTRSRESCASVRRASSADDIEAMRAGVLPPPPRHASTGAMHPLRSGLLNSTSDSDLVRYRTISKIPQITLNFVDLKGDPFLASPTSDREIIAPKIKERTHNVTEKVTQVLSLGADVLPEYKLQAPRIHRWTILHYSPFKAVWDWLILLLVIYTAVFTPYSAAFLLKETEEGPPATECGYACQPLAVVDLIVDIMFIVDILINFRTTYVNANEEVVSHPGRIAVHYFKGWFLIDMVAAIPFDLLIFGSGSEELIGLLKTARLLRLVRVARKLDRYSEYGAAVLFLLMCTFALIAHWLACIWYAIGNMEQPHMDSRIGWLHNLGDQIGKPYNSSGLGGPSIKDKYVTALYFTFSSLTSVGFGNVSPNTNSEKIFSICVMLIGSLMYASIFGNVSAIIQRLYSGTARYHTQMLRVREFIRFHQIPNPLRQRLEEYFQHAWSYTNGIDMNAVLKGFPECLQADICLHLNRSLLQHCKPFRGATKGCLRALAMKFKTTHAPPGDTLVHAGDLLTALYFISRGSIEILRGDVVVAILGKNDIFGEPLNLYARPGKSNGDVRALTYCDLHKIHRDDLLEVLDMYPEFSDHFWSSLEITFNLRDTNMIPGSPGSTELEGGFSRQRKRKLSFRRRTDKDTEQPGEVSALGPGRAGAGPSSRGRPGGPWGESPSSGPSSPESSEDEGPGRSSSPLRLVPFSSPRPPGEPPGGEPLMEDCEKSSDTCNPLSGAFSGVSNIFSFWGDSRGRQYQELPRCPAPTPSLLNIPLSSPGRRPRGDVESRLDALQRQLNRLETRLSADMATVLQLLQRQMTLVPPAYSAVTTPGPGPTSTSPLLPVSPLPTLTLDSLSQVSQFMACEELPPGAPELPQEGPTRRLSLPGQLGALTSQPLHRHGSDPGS

Structure (SMILES)	hERG current change (%, negative = inhibition) at 1uM [%]
Cc1ccc(NC(=O)c2ccncc2)cc1S(=O)(=O)N(C)C	0.0196
COc1ccc(OCCN2CCN(C(=O)c3ccc(OC)cc3)CC2)cc1	-90.6
O=C(O)C(=O)O.O=C(c1ccccc1)c1ccc(OCCCN2CCCC2)cc1	-29.9
CCNC(=O)OCCC12CC3CC(CC(C3)C1)C2	11.6
O=C(c1cc(-c2ccccc2)nc2ccccc12)N1CCN(c2ccccn2)CC1	1.88
OCC1(Cc2ccc(Cl)cc2)CCN(Cc2ccc(F)c(F)c2)CC1	-4.29
CCc1ccc(NC(=O)C(=O)NCCN2CCN(Cc3ccc([N+](=O)[O-])cc3)CC2)cc1	-67.4
O=C(c1ccc(OC2CCN(Cc3ccc(C(F)(F)F)cc3)CC2)cc1)N1CCCCC1	6.84
O=S(=O)(c1ccccc1)N(CC(O)CN1CCOCC1)c1ccccc1 (stereo not drawn)	9.04
Cc1cccn2c(=O)c3cc(C(N)=S)c(=N)n(CCCN4CCOCC4)c3nc12	-90.5
CCC(=O)Nc1nnc(S(=O)(=O)N(CC)c2ccc(OC)cc2)s1	23.9
NC(=O)CSc1nc2c(c(=O)n1-c1ccccc1)C1(CCCCC1)Cc1ccccc1-2	16.4
CC(C)CN1CCC(=O)N([C@H](COc2ccccc2)c2ccccc2)CC1	-64.3
O=C(CCN1CCN(c2ccc(Cl)cc2)CC1)Nc1ccccc1F	5.25
COc1ccc(C2CC(c3cccc(OC)c3OC)n3nnnc3N2)cc1 (stereo not drawn)	-4.26
CCN(CC)CCCN=Cc1c(O)n(Cc2ccccc2)c(=O)c2ccccc12	-77.3
O=C(Nc1ccnn1C1CCN(Cc2ccc(CO)o2)CC1)c1ccccc1	-0.976
COc1ccc(Cl)cc1Nc1nc(-c2sc(NC(=O)CC(C)C)nc2C)cs1	11.1
Cc1c(C(=O)O)c(-c2ccccc2)nn1-c1ccccc1	10.8
CCN(C(=O)C1CC1)C1CCS(=O)(=O)C1 (stereo not drawn)	9.67
Cc1c(CCOC(=O)CC23CC4CC(CC(C4)C2)C3)sc[n+]1CC(=O)c1ccc(Br)cc1.[Br-]	-63.5
O=C(Nc1ccc2oc(-c3ccc4ccccc4c3)nc2c1)c1ccc2c(c1)OCCO2	16.3
COc1ccccc1NC(=O)CSc1nnnn1C	16.4
COc1ccc([N+](=O)[O-])cc1N(CC(=O)Nc1ccccc1C(=O)N1CCOCC1)S(C)(=O)=O	4.57

Structure (SMILES)	hERG current change (%, negative = inhibition) at 1uM [%]
Cc1ccc(C(=O)N/C(=C\c2ccc(Cl)cc2)C(=O)NCCCN2CCOCC2)cc1	-78.6
CNC(=O)c1[nH]cnc1C(=O)N[C@@H](CC(C)C)C(=O)OCc1ccccc1	-51.8
O=C(COc1ccc([N+](=O)[O-])cc1)Nc1ccc(S(=O)(=O)N2CCOCC2)cc1	-55.1
CCOC(=O)c1cccc(Nc2ncnc3ccc(C)cc23)c1	-3.73
CCCCCN=Cc1c(C)[nH]n(-c2nc3ccccc3s2)c1=O	-16.9
O=C(Cn1nc(-c2ccccc2)c2ccccc2c1=O)Nc1ccc2c(c1)nc1n2CCOC1	13.3
O=C(Oc1cccc([N+](=O)[O-])c1)C1CCN(C(=O)c2ccc(F)cc2)CC1	-3.31
Cc1ccc(S(=O)(=O)N2CCN(C(=O)CSc3ncc(C(F)(F)F)cc3Cl)CC2)cc1	11.1
Cc1nc(NC(=O)CC(C)C)sc1-c1csc(Nc2ccc(Cl)cc2)n1	12.5
CCOC(=O)c1[nH]c2ccc(OCC)cc2c1NC(=O)CN1CCN(c2ccccc2)CC1	15.9
Cc1cc(C)n(CCCN2CCC(C(=O)Nc3cccc(-c4cccc(F)c4)c3)CC2)n1	-59.9
COc1ccc(N(C(=O)c2cnsn2)C(C(=O)NC2CCCCC2)c2ccncc2)cc1 (stereo not drawn)	7.11
COc1ccc(CCNC(=O)/C=C/c2ccc3ccccc3n2)cc1OC	10.9
N#C/C(=C1\CCCN1)c1ccc2ccccc2n1	8.93
Nc1nc(CN2CCN(C(c3ccccc3)c3ccccc3)CC2)nc(Nc2ccccc2)n1	10.2
CCOC(=O)C1=C(c2ccccc2)NC(=O)N(C(C)=O)C1c1cccc([N+](=O)[O-])c1 (stereo not drawn)	10.2
COc1cccc(Nc2nc(Nc3ccc(Cl)c(C(=O)O)c3)nc(C)c2[N+](=O)[O-])c1	9.52
CN(C(=O)CSc1nc2cc(C(=O)O)ccc2c(=O)n1Cc1ccccc1)C1CCS(=O)(=O)C1 (stereo not drawn)	17.6
CC(C)CCNC1=CC(=O)CC(c2ccccc2)C1 (stereo not drawn)	-0.257
CCOC(=O)Cc1nnc(-c2ccccc2)o1	5.78
COc1cccc(NC(=O)CNS(=O)(=O)c2ccc3nc(C)sc3c2)c1	14.5
Cn1c(N)c(C(=O)COC(=O)CSc2ccc(Cl)cc2)c(=O)n(C)c1=O	-2.13
O=[N+]([O-])c1ccccc1NC1CCN(Cc2ccccc2)CC1	-26.7
COc1ccc(NC2CCCN(C(=O)CSc3ccccc3)C2)cc1OC (stereo not drawn)	4.34

Structure (SMILES)	hERG current change (%, negative = inhibition) at 1uM [%]
CCOC(=O)c1c(NC(=O)c2cc(CC(C)C)on2)sc(C(C)=O)c1C	12.5
Cn1c(=NC(=O)C2CC2)sc2cccc(F)c21	1.19
CSc1ccccc1C(=O)N1CCC2(CC1)CC(=O)c1ccccc1O2	-27.2
CCN1CCN(S(=O)(=O)c2ccc(Cl)c(C(=O)NC(C)c3ccccc3Cl)c2)CC1 (stereo not drawn)	5.99
COc1cccc(CNC(=O)CCC2CCCN(Cc3ccc(OC(F)F)cc3)C2)c1 (stereo not drawn)	-80.1
O=C(CCc1nnc2n(CCc3ccccc3)c(=O)c3ccccc3n12)NCCCN1CCCCC1	-9.25
CCN(CC)CCN(C(=O)c1ccc2c(c1)OCCO2)c1nc2cc3c(cc2s1)OCO3.Cl	-18.3
COc1cccc(C2CCCN2Cc2nc(CC3CC3)no2)c1 (stereo not drawn)	14.5
COc1ccc(C(=O)N/N=C/c2ccc(OC)c(COc3ccc(F)cc3)c2)cc1	1.17
OCCC1CN(Cc2cc(F)ccc2-n2cccn2)CCN1Cc1ccc(F)cc1 (stereo not drawn)	-36.9
O=C(COc1ccccc1Cl)N1CCN(c2ccc([N+](=O)[O-])c(N3CCCCC3)c2)CC1	0.717
CN(CC1CCN(CCc2cccc(C(F)(F)F)c2)CC1)C(=O)c1ccccc1	-56.1
CCn1c(SCC(=O)Nc2ccccc2OC)nc(O)cc1=O	10
O=C(CCc1nnc(CCc2ccccc2)o1)NC(c1cccnc1)C(F)(F)F (stereo not drawn)	-0.569
CCOCCN1CCN(c2nnc3n2-c2ccc(Cl)cc2C(c2ccccc2Cl)=NC3)CC1.O=CO	-57.6
O=C1C=C(NCc2ccncc2)CC(c2ccccc2)C1 (stereo not drawn)	-22.8
CCCn1c(=N)c(C#N)cc2c(=O)n3cccc(C)c3nc21	-20.2
O=C(NC1(C(F)(F)F)NC(=O)N(Cc2cccnc2)C1=O)c1ccncc1 (stereo not drawn)	18.1
Cc1cc(C)cc(NC(=S)NCCN(C2CCCCC2)C2CCCC2)c1	-59.7
O=C(CC1C(=O)NCCN1Cc1ccc(Cl)c(F)c1)NC1CCC1 (stereo not drawn)	14
O=C1C2CCCN2C(=O)N1CCCCN1CCN(c2ccc(F)cc2)CC1 (stereo not drawn)	-10
CCCCCCCC[n+]1cccc2c3ccccc3ccc21.[I-]	-92
CCOc1ccc(NC(=O)CN2CCN(CC(=O)Nc3ccc(OC)cc3OC)CC2)cc1	-58.2
CC(=O)Nc1ccc(OS(=O)(=O)c2ccc(Cl)cc2)cc1	-1.62

Structure (SMILES)	hERG current change (%, negative = inhibition) at 1uM [%]
Cc1ccc2sc(NNC(=O)C3COc4ccccc4O3)nc2c1C (stereo not drawn)	9.9
NC(=O)C1(N2CCCCC2)CCN(CC(=O)Nc2ccccc2-c2ccccc2)CC1	15.5
CSc1ccccc1NS(=O)(=O)c1cccc2nonc12	7.17
O=[N+]([O-])c1ccc(OCC(O)CNCCNc2nccc(C(F)(F)F)n2)cc1 (stereo not drawn)	-77.9
CCN(C(=O)c1cccs1)c1nc(-c2ccc(OC)cc2)cs1	13.4
Cc1nc2nc(-c3ccc(Cl)cc3)nn2c(C)c1Cl	13.4
CCOC(=O)c1nn(-c2ccc(F)cc2)c(=O)cc1OCC(=O)Nc1ccc(OCC)cc1	10.8
COc1c(C)cc(C(=O)C2CCCN(Cc3cccc4nccnc34)C2)cc1C (stereo not drawn)	-21.2
COc1ccc(C)cc1NC(=O)CCN1CCN(c2ccccc2)CC1	3.12
COc1ccc(OCC(=O)Nc2ccc3c(c2)nc(CCN2CCC(C)CC2)n3C)cc1	-46.3
COc1ccccc1N1CCN(Cc2ccc(F)cc2)CC1	6.42
c1ccc(CSc2nncn2-c2ccccn2)cc1	7.05
CCOc1ccc(-c2cc(C)[n+](CCO)c(-c3ccc(OCC)cc3)c2)cc1.[O-][Cl+3]([O-])([O-])[O-]	1.92
Cc1cc2ccccc2c(=O)n1CC(=O)NCc1ccco1	18.5
O=C(CN1CCCC1)Nc1ccccc1Sc1ccc(Cl)cc1	-0.77
O=C(NCc1ccc(Cl)cc1)C(=O)NCC1OCCN1C(=O)c1cccs1 (stereo not drawn)	3.06
COc1ccc2[nH]c(CN3CCC(CO)(CCOc4ccccc4)CC3)c(C)c2c1	9.37
O=C(Nc1ccc2c(c1)OCCO2)C1CCN(C(=O)c2ccc([N+](=O)[O-])cc2)CC1	-16.3
COc1ccc(CCNC(=O)c2cc3c(=O)n4cccc(C)c4nc3n(CC3CCCO3)c2=N)cc1 (stereo not drawn)	-79.4
Cc1cc([N+](=O)[O-])ccc1NCc1ccccc1	4.76
CCC(NS(=O)(=O)c1ccc(C)cc1)C(=O)N1CCOCCOCCOCC1 (stereo not drawn)	20.3
